# Data reported in PubChem BioAssay (NCI).
# This is part of a sample that, as a whole, favours compounds with a hit. Of some 83,000 tested, about 20% had one in any assay.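 Step 1: grow cells in 96-well plates. Step 2: add test compound at a single concentration. Step 3: incubate 48 h. Step 4: record percent growth.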 Active and inactive are the calls of the source. Rule for the calls: active = growth percent below 10; inactive = the rest.
# Tested on: SNB-75 CNS
# Assay: NCI-60 one-dose screen, 48 h (100 = growth as untreated, 0 = no growth, -100 = all killed)
# Conditions: 10 µM unless noted
row,SMILES,growth
1,COc1ccc(C(=O)Nc2ncc(Cc3cccc(Cl)c3)s2)cc1OC,19.8% (inactive)
2,CN[C@]12CC3(C=CC(=O)C=C3)O[C@@]1(Cc1ccc(OC)cc1)N(C)C(=O)N2,37.8% (inactive)
3,Cc1nc2c(=O)[nH]c(SCC(=O)Nc3cccc(F)c3)nc2[nH]c1=O,93.6% (inactive)
4,O=S(=O)(Nc1ccc(Cl)cc1)c1ccc(-c2cnc(C3CC3)o2)cc1,-11.9% (active)
5,C=CCn1c(SCC(=O)Nc2ccc(C(=O)/C=C/c3ccc(Cl)cc3)cc2)nnc1-c1cc(-c2ccc(S(N)(=O)=O)cc2)nc2ccccc12,56% (inactive)
6,CCN1C(=O)N(CC)C2C1NN=c1s/c(=C\c3ccc(Cl)cc3Cl)c(=O)n12 (configuration not stated),19.7% (inactive)
7,COC(=O)[C@H]1CCCN1C[C@@H](O)CN1C(=O)/C(=C\c2cc(OC)c(OC)c(OC)c2)c2ccccc21,86% (inactive)
8,CN(C)CCCC1(c2ccc(F)cc2)OCc2cc(-c3cccc4[nH]ccc34)ccc21 (configuration not stated),11.4% (inactive)
9,O=C1Nc2ccc(Br)cc2/C1=N/c1n[nH]c(=S)s1,74.5% (inactive)
10,CCOC(=O)c1cc(-c2ccc([N+](=O)[O-])cc2)n(-c2ccc(C(=O)O)c(O)c2)c1C,53.5% (inactive)
11,COc1ccc(-c2nn(-c3ccccc3)cc2/C=C2/SC(=S)N(C)C2=O)cc1,33.3% (inactive)
12,O=C1c2cccnc2C(=O)c2c1c(C(=O)NCCn1ccnc1)c1ccccn21,37.3% (inactive)
13,N#C/C(=C\c1ccc2ccccc2c1)c1cc2ccccc2[nH]1,35.6% (inactive)
14,Cc1noc(C)c1C(=O)OCc1coc2ccccc2c1=O,81.6% (inactive)
15,CN(C)CCNc1nc2c3cc(Cl)ccc3nn2c2ccccc12,83.5% (inactive)
16,CC(=O)N1N=C(c2ccc(Nc3nc(Nc4ccc(Cl)cc4)nc(Nc4ccc(Cl)cc4)n3)cc2)CC1c1ccco1 (configuration not stated),112% (inactive)
17,CSc1nc2sc3c(c2c(=O)n1-c1ccc([N+](=O)[O-])cc1)CCCCC3,89.7% (inactive)
18,Cc1cc(N)c2cc(NC(=O)/C=C\c3ccccc3Cl)ccc2n1,-90.8% (active)
19,CCN(C(=O)N1CCN(c2cc3c(cc2F)c(=O)c(C(=O)O)cn3C2CC2)CC1)c1nc(-c2ccc(Cl)cc2)cs1,28.9% (inactive)

row,SMILES,growth
1,COC(=O)c1cc(-c2ccc(S(C)(=O)=O)cc2)[nH]c1N/N=C/c1c(Cl)cccc1Cl,10.1% (inactive)
2,NC(=O)c1c(NC(=O)c2ccccc2)sc2c1CCC(=O)C2,-3.05% (active)
3,Cc1ccc(C2=Nc3c(N)ncnc3NC(c3ccc4c(c3)OCO4)C2)cc1 (configuration not stated),53.5% (inactive)
4,COc1ccc(-c2nc(SCC(C)C)nc(N/N=C\c3ccc(F)cc3)c2C#N)cc1,80% (inactive)
5,COc1ccc(C(c2cc(OC)c(OC)c(OC)c2)N2CCN(c3ccccc3)CC2)cc1 (configuration not stated),90.2% (inactive)
6,CCCC(=O)NC(c1ccc2c(c1)OCO2)c1ccc2cccnc2c1O (configuration not stated),17.5% (inactive)
7,OCCNCCCOc1ccc2ncnc(Nc3ccc(Oc4cccc(C(F)(F)F)c4)c(Cl)c3)c2c1,62.4% (inactive)
8,COC(=O)CCC(=O)C(=O)OC,19% [10 mM] (inactive)
9,CS(=O)(=O)Nc1cc(-c2ccc3ncnc(Nc4c(Cl)ccc5c4OCO5)c3c2)cnc1Cl,-19.5% (active)
10,O=C1c2c(c3c4ccc(Br)cc4oc3c3[nH]c4ccccc4c23)C(=O)N1O,4.21% (active)
11,O=C1/C(=C/c2ccc(-c3ccc(Br)cc3)o2)SC(=S)N1CCc1ccc(O)cc1,37.9% (inactive)
12,CCN(CC)CCSc1nc(-c2ccccc2)c(C#N)c(=O)[nH]1,129% (inactive)
13,O=C(CCCCCCN1CC(=O)N2[C@H](c3cc(Br)cs3)c3[nH]c4ccccc4c3C[C@H]2C1=O)NO,26.2% (inactive)
14,C#Cc1cccc(Nc2ncnc3ccc(-c4cnc(N)nc4)cc23)c1,6.34% (active)
15,O=C(c1ccc(Cl)cc1)N1CCN(c2ccnc3cc(Cl)ccc23)CC1,110% (inactive)
16,COc1ccc(/C=C2\C(=O)N=C3N2NC(c2cc(Br)ccc2O)C=C(C)N3c2ccccc2)cc1 (configuration not stated),99% (inactive)
17,O=C(NCCCCNC(=O)OCc1ccc2c(Cl)cc(Cl)c(O)c2n1)OCc1ccc2c(Cl)cc(Cl)c(O)c2n1,24.6% (inactive)
18,CCCCCCCCCCCCCCCCCCOc1ccccc1CC(=O)NCC[N+]1(C)CCCC1,45% (inactive)
